In PubChem BioAssay (EPA / NIEHS):
Values joined by “and” are separate entries in the source; they are usually repeats but may differ in a detail not shown here. Equal entries are not always repeated. Records with an inconclusive call do not appear. Some compounds were tested as several samples or in several runs, with calls that do not always agree. Active and inactive are the calls of the source. The calls were made as follows, unless noted: active = hit-call score of the fitted dose curve at least 0.9, where 1 is the maximum; inactive = score below 0.9.

Assays:
[1] = CCTE_Shafer_MEA_dev_burst_rate: CCTE's Neural Network Formation Assay for Burst Rate, Shafer Lab (AID 2284042);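 as to AC50: potency for loss of burst rate below DMSO control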
Method in brief: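 Cells plated, treated day 0; recorded DIV 5, 7, 9, 12; fed and re-treated DIV 5, 9. Endpoint: bursts per recording time, active-electrode well mean, trapezoidal AUC, fitted in decreasing direction against DMSO baseline.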

[2] = CCTE_Shafer_MEA_dev_bursting_electrodes_number: CCTE's Neural Network Formation Assay for Number of Bursting Electrodes, Shafer Lab (AID 2284043; active = hit-call score of the fitted dose curve at least 0.9, where 1 is the maximum;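 as to AC50: potency is for loss of bursting electrodes relative to DMSO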)
Method in brief: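 Primary rat cortical neurons were cultured on PEI-coated 48-well MEA plates (16 electrodes/well) and exposed from plating through day 12, with compound renewed at feeds on DIV 5 and 9. Electrodes bursting ≥1 per 2 min were counted on DIV 5, 7, 9, 12; trapezoidal AUC taken.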

[3] = CCTE_Shafer_MEA_dev_burst_duration_mean: CCTE's Neural Network Formation Assay for Mean Burst Duration, Shafer Lab (AID 2284045);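 as to AC50: curve fitted for loss meaning shorter burst duration than DMSO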
Method in brief: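 Primary rat cortical neurons on PEI-coated 16-electrode MEA wells, exposed from plating through day 12 with compound renewed at DIV 5 and 9; spontaneous activity recorded days 5, 7, 9, 12. Well-mean burst duration collapsed as trapezoidal AUC, fitted for loss versus DMSO.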

[4] = CCTE_Shafer_MEA_dev_interburst_interval_mean: CCTE's Neural Network Formation Assay for Mean Interburst Interval, Shafer Lab (AID 2284046);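 also: well-mean interburst interval of bursting electrodes as AUC over four recording days; curve fitted for decrease in interburst interval relative to DMSO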
Method in brief: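 Developing rat cortical networks on 48-well MEAs receive compound from the day of plating. Burst intervals from each active electrode are averaged per well, and AUC over the recording days is fitted in the negative direction against DMSO.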

[5] = CCTE_Shafer_MEA_dev_inter_network_spike_interval_mean: CCTE's Neural Network Formation Assay for Mean Inter-network Spike Interval, Shafer Lab (AID 2284047);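 as to AC50: potency for a decrease in mean inter-network spike interval below DMSO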
Method in brief: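 Rat cortical cultures, 1.5 x 10^5 cells/well on 48-well MEA plates; continuous exposure days 0–12, medium and compound refreshed DIV 5, 9. Mean time between consecutive network-spike peaks; AUC across DIV 5/7/9/12; DMSO baseline, negative fitting direction.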

[6] = CCTE_Shafer_MEA_dev_network_spike_number: CCTE's Neural Network Formation Assay for Number of Network Spikes, Shafer Lab (AID 2284048);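 also: synchronized bursts across electrodes counted on days 5 7 9 12 and integrated as AUC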;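 as to AC50: fit as a loss of signal meaning fewer network spikes than DMSO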
Method in brief: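 Primary rat cortical neurons were seeded at 1.5 x 10^5 cells/well on PEI-coated 16-electrode MEA wells with laminin, exposed from plating day 0, compound renewed at DIV 5 and 9. Network spikes were recorded on days 5, 7, 9, 12 and summarized as trapezoidal AUC versus DMSO.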

[7] = CCTE_Shafer_MEA_dev_network_spike_peak: CCTE's Neural Network Formation Assay for Mean Number of Electrodes in Network Spike, Shafer Lab (AID 2284049);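 as to AC50: fitted for loss of signal meaning fewer electrodes in network spikes than DMSO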
Method in brief: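 Continuous 12-day exposure of rat cortical cultures, starting at plating, on MEA plates. Endpoint: electrodes participating in network-spike peaks, AUC across DIV 5–12, DMSO as negative control.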

[8] = CCTE_Shafer_MEA_dev_spike_duration_mean: CCTE's Neural Network Formation Assay for Mean Spike Duration, Shafer Lab (AID 2284051);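 also: mean network spike duration pooled as area under curve over DIV 5 to 12 recordings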;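 as to AC50: potency for a decrease in mean network spike duration versus DMSO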
Method in brief: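 Readout is the average length of network spikes, clustered firing across electrodes, summed over DIV 5, 7, 9 and 12 as area under the curve. Neurons from rat cortex developed networks on MEA plates under continuous 12-day exposure.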

[9] = CCTE_Shafer_MEA_dev_network_spike_duration_std: CCTE's Neural Network Formation Assay for Standard Deviation of Network Spike Duration, Shafer Lab (AID 2284052);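 also: area under curve of spike duration SD across recording days 5 to 12; hits are decreases in network spike duration SD versus DMSO vehicle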
Method in brief: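 Read-out is the trapezoidal area-under-the-curve across recordings made on days 5, 7, 9 and 12, fitted in the negative direction against DMSO baseline. Neurons were primary rat cortical cells treated from day 0, with treatment renewed at each feed.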

[10] = CCTE_Shafer_MEA_dev_per_network_spike_spike_number_mean: CCTE's Neural Network Formation Assay for Mean Number of Spikes in a Network Spike, Shafer Lab (AID 2284053);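 as to AC50: fitted as decrease in spikes per network spike relative to DMSO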
Method in brief: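 Continuous twelve-day exposure of developing rat cortical networks grown over 16 microelectrodes per well; spontaneous firing is captured at four time points, and the per-network-spike spike number is integrated over development by trapezoidal AUC.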

[11] = CCTE_Shafer_MEA_dev_LDH: CCTE's Lactate Dehydrogenase Assay for Cytotoxicity in the Neural Network Formation Assay, Shafer Lab (AID 2284068; active = hit-call score of the fitted dose curve at least 0.9, where 1 is the maximum;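 also: exposure for twelve days from plating with re-dosing on DIV 5 and 9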)
Method in brief: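 Cytotoxicity companion to network-formation recordings: rat cortical neurons received compound over 12 days of development, re-dosed at DIV 5 and 9 feeds. Viability was inferred from LDH enzyme activity relative to DMSO.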

[12] = CCTE_Shafer_MEA_acute_AB: CCTE's Alamar Blue Assay for Cytotoxicity in the Neural Acute Assay, Shafer Lab (AID 2284069; active = hit-call score of the fitted dose curve at least 0.9, where 1 is the maximum;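 also: active compounds lower the viability signal compared with DMSO wells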)
Method in brief: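 Metabolic activity in chemically exposed rat cortical neurons (MEA cultures, day 13/15 post-plating) measured via CellTiter Blue resazurin reduction, 544/590 nm fluorescence; fitted relative to DMSO, with signal loss indicating reduced viability.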

[13] = CCTE_Shafer_MEA_dev_AB: CCTE's Alamar Blue Assay for Cytotoxicity in the Neural Network Formation Assay, Shafer Lab (AID 2284083; active = hit-call score of the fitted dose curve at least 0.9, where 1 is the maximum;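 also: twelve days of exposure from plating with re-dosing on DIV 5 and 9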)
Method in brief: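 Fluorescent resazurin reduction serves as the viability read-out, with DMSO as negative control and baseline. Cells were primary rat cortical neurons grown on MEA plates and dosed from day 0 to day 12, treatment renewed on DIV 5 and 9.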

[14] = CCTE_Shafer_MEA_acute_LDH: CCTE's Lactate Dehydrogenase Assay for Cytotoxicity in the Neural Acute Assay, Shafer Lab (AID 2284086; active = hit-call score of the fitted dose curve at least 0.9, where 1 is the maximum;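 also: active means LDH release rises above DMSO vehicle level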)
Method in brief: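 Primary rat cortical neurons on 48-well MEA plates, treated on day 13 or 15 post-plating. After the 40-min recording with compound, medium LDH release was read by absorbance at 490 nm. Gain of signal was fitted against DMSO negative control.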

[15] = CCTE_Shafer_MEA_dev_mutual_information_norm: CCTE's Neural Network Formation Assay for Mutual Information Normalization, Shafer Lab (AID 2284091);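 as to AC50: mutual information between electrodes summarised as area under curve across four recording days; potency is for a decrease in mutual information relative to DMSO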
Method in brief: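 Rat cortical cultures, 48-well MEA, continuous exposure DIV 0–12 with full media/compound change DIV 5 and 9. Readout: inter-electrode mutual information, AxIS adaptive spike detection; AUC across DIV 5/7/9/12 recordings; DMSO baseline, negative fitting direction.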

[16] = target: Estrogen receptor (Homo sapiens) (UniProt P03372); experiment: CCTE_Deisenroth_AIME_384WELL_LUC_Shift: CCTE's 384-well Estrogen Receptor Transactivation Assay with AIME metabolic competence data shift (ERTA luciferase; difference in metabolism positive and negative), Deisenroth Lab (AID 2284041);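 also: shift is response with S9 minus without S9 so positive means metabolism raised ER signal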
Sequence of Estrogen receptor (Homo sapiens) (P03372 whole entry, looked up): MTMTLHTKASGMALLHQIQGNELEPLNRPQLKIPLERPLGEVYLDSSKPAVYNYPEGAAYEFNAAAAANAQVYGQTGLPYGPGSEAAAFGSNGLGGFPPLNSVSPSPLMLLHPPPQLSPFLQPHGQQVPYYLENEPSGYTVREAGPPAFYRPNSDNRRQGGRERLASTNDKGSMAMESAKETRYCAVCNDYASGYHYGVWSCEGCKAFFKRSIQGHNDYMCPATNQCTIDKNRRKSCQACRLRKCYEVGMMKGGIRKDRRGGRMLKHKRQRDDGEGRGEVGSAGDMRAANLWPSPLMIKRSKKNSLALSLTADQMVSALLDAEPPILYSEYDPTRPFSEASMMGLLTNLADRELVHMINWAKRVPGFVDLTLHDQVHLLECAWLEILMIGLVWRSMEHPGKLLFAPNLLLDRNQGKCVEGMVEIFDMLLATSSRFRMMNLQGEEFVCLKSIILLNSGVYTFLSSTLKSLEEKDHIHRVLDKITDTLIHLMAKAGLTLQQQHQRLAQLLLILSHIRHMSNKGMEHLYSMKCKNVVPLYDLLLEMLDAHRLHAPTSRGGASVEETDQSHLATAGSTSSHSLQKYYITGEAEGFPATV
Method in brief: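 Here, parent compounds undergo 2 h phase I metabolism by PB/BNF-induced rat S9 before 24 h transactivation in VM7Luc4E2 cells; the curve models S9-positive minus S9-negative response over a 10-point series.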

[17] = system: DIO2 (gene 1734); experiment: CCTE_GLTED_hDIO2: CCTE's human Deiodinase 2 (DIO2) Inhibition Assay, Great Lakes Toxicology and Ecology Division (GLTED) Lab (AID 2284050; active = hit-call score of the fitted dose curve at least 0.9, where 1 is the maximum)
Method in brief: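 Cell-free human DIO2 enzyme was incubated with test chemical for 3 h; iodide liberated from substrate was then quantified by the Sandell-Kolthoff reaction (absorbance), run in triplicate. Loss of signal versus DMSO baseline indicated inhibition.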

[18] = system: DIO3 (gene 1735); experiment: CCTE_GLTED_hDIO3: CCTE's human Deiodinase 3 (DIO3) Inhibition Assay, Great Lakes Toxicology and Ecology Division (GLTED) Lab (AID 2284055; active = hit-call score of the fitted dose curve at least 0.9, where 1 is the maximum;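 also: potency is for inhibition seen as loss of released iodide signal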)
Method in brief: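 Cell-free assay with human DIO3 enzyme produced by adenovirus expression; enzyme incubated with test chemical for 3 hours. Liberated iodide then measured by Sandell-Kolthoff absorbance; loss of signal versus DMSO baseline indicates inhibition, run in triplicate.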

[19] = UKN5_HCS_SBAD2_cell_viability: Viability Assessment in the University of Konstanz (UKN) Leist Lab Neurite Outgrowth Assay in human iPSC-derived immature Dorsal Root Ganglia Neurons (UKN5) (AID 2284056)
Method in brief: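 iPSC-derived immature peripheral neurons (SBAD2) seeded on Matrigel with CHIR99021, SU5402 and DAPT, dosed 1 h later for 24 h. Viability from Hoechst H-33342 and calcein-AM live staining, high-content imaging; bidirectional fit versus DMSO.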

[20] = UKN5_HCS_SBAD2_neurite_outgrowth: University of Konstanz (UKN) Leist Lab Neurite Outgrowth Assay in human iPSC-derived immature Dorsal Root Ganglia Neurons (UKN5) (AID 2284070); details: actives raise or lower the signal
Method in brief: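 Human iPSC-derived immature DRG neurons (SBAD2) on Matrigel with CHIR99021 (1.5 uM), SU5402 (5 uM), DAPT (5 uM); compounds added 1 h post-seeding for 24 h. Calcein-AM neurite area imaged; bidirectional fit vs DMSO.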

Measured: AC50

CC(C)N(C(=O)SCC(Cl)=C(Cl)Cl)C(C)C
active: [2] 15 µM | [7] 15 µM | [8] 27.3 µM | [10] 15 µM | [11] 10.7 µM | [13] 21.8 µM | [15] 15 µM
not listed: [16] | [17] | [18] | [19] | [20]
inactive: all other assays above

O=[N+]([O-])c1cc(C(F)(F)F)c(Cl)c([N+](=O)[O-])c1Nc1ncc(C(F)(F)F)cc1Cl
inactive: [16] | [12] | [14]
active: [1] 0.39 µM | [2] 0.374 µM | [3] 0.549 µM | [4] 885 nM | [5] 1.9 µM | [6] 0.425 µM | [7] 1.06 µM | [17] 2.04 µM | [8] 0.734 µM | [9] 291 nM | [10] 0.771 µM | [18] 2.04 µM | [11] 0.871 µM | [13] 1.01 µM | [15] 0.328 µM

CCOP(=S)(Oc1cnc(C(C)(C)C)nc1)OC(C)C (stereo not drawn)
active: [1] 14.3 µM | [2] 91.8 µM and 12 µM | [4] 50 µM and 16.6 µM | [6] 14.8 µM | [7] 85.8 µM and 13 µM | [8] 74.9 µM and 9.65 µM | [10] 67.3 µM and 9.31 µM | [11] 77.4 µM and 20.6 µM | [13] 80.1 µM and 25.9 µM | [15] 80.9 µM and 13.4 µM
inactive: [1] | [3] | [5] | [6] | [9] | [12] | [14]

COP(=O)(OC)OC(Br)C(Cl)(Cl)Br (stereo not drawn)
active: [1] 7.93 µM and 13.3 µM | [2] 6.36 µM and 12.9 µM | [3] 12.8 µM | [4] 8.78 µM and 10.1 µM | [5] 2.15 µM | [6] 3.48 µM and 13.2 µM | [7] 9.05 µM and 11.9 µM | [8] 8.37 µM and 12.8 µM | [9] 4.26 µM and 9.92 µM | [10] 8.92 µM and 10.3 µM | [11] 6.64 µM and 17.1 µM | [13] 7.73 µM and 16.4 µM | [15] 4.85 µM and 13 µM
inactive: [3] | [5]

CC(=NC#N)N(C)Cc1ccc(Cl)nc1
not listed: [11] | [14] | [16] | [17] | [18]
inactive: all other assays above

CCOP(=S)(OCC)Oc1cc(C)nc(C(C)C)n1
inactive: [1] | [3] | [4] | [5] | [6] | [7] | [8] | [9] | [10] | [13] | [15]
active: [2] 60.2 µM | [7] 50 µM | [10] 16.1 µM | [11] 50 µM | [13] 50 µM | [15] 50 µM

CCOP(=O)(NC(C)C)Oc1ccc(SC)c(C)c1 (stereo not drawn)
active: [1] 40.1 µM | [2] 32.3 µM | [3] 17.3 µM | [4] 31500 nM | [6] 79.5 µM | [7] 51 µM | [8] 21 µM | [9] 10100 nM | [10] 61.4 µM | [11] 51 µM | [15] 36.3 µM
inactive: [1] | [2] | [3] | [4] | [5] | [6] | [7] | [8] | [9] | [10] | [11] | [12] | [13] | [14] | [15]

C#CCC1=C(C)C(OC(=O)C2C(C=C(C)C)C2(C)C)CC1=O (stereo not drawn)
active: [2] 4.27 µM | [5] 9.95 µM | [17] 42.4 µM | [18] 34.5 µM | [15] 0.303 µM
not listed: [11] | [12] | [16] | [19] | [20]
inactive: all other assays above
